Data from PubChem BioAssay (NCI).
The panel holds about 83,000 compounds, 20% with a hit somewhere; the sample as a whole holds those more often.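 Cells were grown in 96-well plates and exposed to the test compound at a single concentration for 48 hours; results are reported as percent growth, with values below 10 considered active.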 A number with no mark means an inactive call. Active and inactive are the calls of the source.

Experiments:
Test in all cases: NCI-60 one-dose screen, 48 h (100 = growth as untreated, 0 = no growth, -100 = all killed)
Settings in all cases: 10 µM unless noted
HCT-15 colon = tested on: HCT-15 colon
HT29 colon = tested on: HT29 colon
SNB-75 CNS = tested on: SNB-75 CNS
SNB-19 CNS = tested on: SNB-19 CNS
U251 CNS = tested on: U251 CNS
PC-3 prostate = tested on: PC-3 prostate
SK-MEL-5 melanoma = tested on: SK-MEL-5 melanoma
UACC-62 melanoma = tested on: UACC-62 melanoma
LOX IMVI melanoma = tested on: LOX IMVI melanoma
SK-MEL-28 melanoma = tested on: SK-MEL-28 melanoma
SK-MEL-2 melanoma = tested on: SK-MEL-2 melanoma
EKVX NSCLC = tested on: EKVX NSCLC
SN12C renal = tested on: SN12C renal
UO-31 renal = tested on: UO-31 renal
TK-10 renal = tested on: TK-10 renal
ACHN renal = tested on: ACHN renal
CAKI-1 renal = tested on: CAKI-1 renal
A498 renal = tested on: A498 renal
CCRF-CEM leukemia = tested on: CCRF-CEM leukemia
MOLT-4 leukemia = tested on: MOLT-4 leukemia

Cn1cccc1C(=O)C1C(c2cccc([N+](=O)[O-])c2)C2C3CCCCC3CN2C12C(=O)Nc1ccc(Cl)cc12 (stereo not given)
growth (HCT-15 colon): 41.7%
growth (HT29 colon): 41.9%
growth (SNB-75 CNS): 37.4%
growth (SNB-19 CNS): 53.2%
growth (U251 CNS): 53.8%
growth (PC-3 prostate): 35.2%
growth (SK-MEL-5 melanoma): 64.5%
growth (UACC-62 melanoma): 60.1%
growth (LOX IMVI melanoma): 37.3%
growth (SK-MEL-28 melanoma): 83.2%
growth (SK-MEL-2 melanoma): 66.5%
growth (EKVX NSCLC): 46.4%
growth (SN12C renal): 59.4%
growth (UO-31 renal): 45.5%
growth (TK-10 renal): 103%
growth (ACHN renal): 59.9%
growth (CAKI-1 renal): 17.4%
growth (A498 renal): 86%
growth (CCRF-CEM leukemia): 58.6%
growth (MOLT-4 leukemia): 28%

CCOC(=O)C1=NN(c2ccccc2)C(=O)/C1=C\N1C(=O)CC(=O)NC1=S
growth (HCT-15 colon): 105%
growth (HT29 colon): 99.7%
growth (SNB-75 CNS): 10.6%
growth (SNB-19 CNS): 97.4%
growth (U251 CNS): 91%
growth (PC-3 prostate): 96.4%
growth (SK-MEL-5 melanoma): 99.6%
growth (UACC-62 melanoma): 87.5%
growth (LOX IMVI melanoma): 93.7%
growth (SK-MEL-28 melanoma): 114%
growth (SK-MEL-2 melanoma): 98%
growth (EKVX NSCLC): 103%
growth (SN12C renal): 95.6%
growth (UO-31 renal): 77.4%
growth (TK-10 renal): 96%
growth (ACHN renal): 101%
growth (CAKI-1 renal): 41.2%
growth (A498 renal): 104%
growth (CCRF-CEM leukemia): 96.2%
growth (MOLT-4 leukemia): 99%

CCOC(=O)c1cnc2ccccc2c1Cl
growth (HCT-15 colon): 101%
growth (HT29 colon): 101%
growth (SNB-75 CNS): 78.2%
growth (SNB-19 CNS): 99.2%
growth (U251 CNS): 102%
growth (PC-3 prostate): 90.9%
growth (SK-MEL-5 melanoma): 88.1%
growth (UACC-62 melanoma): 95.2%
growth (LOX IMVI melanoma): 86.2%
growth (SK-MEL-28 melanoma): 103%
growth (SK-MEL-2 melanoma): 109%
growth (EKVX NSCLC): 103%
growth (SN12C renal): 102%
growth (UO-31 renal): 95.1%
growth (TK-10 renal): 84.4%
growth (ACHN renal): 99.4%
growth (CAKI-1 renal): 94.8%
growth (A498 renal): 56.6%
growth (CCRF-CEM leukemia): 118%
growth (MOLT-4 leukemia): 99.9%

CCN1C(=O)N(CC)C2C1NN=c1s/c(=C\c3ccc(Cl)cc3Cl)c(=O)n12 (stereo not given)
growth (HCT-15 colon): 9.51% (active)
growth (HT29 colon): 2.8% (active)
growth (SNB-75 CNS): 19.7%
growth (SNB-19 CNS): 27.9%
growth (U251 CNS): 11%
growth (PC-3 prostate): 24.6%
growth (SK-MEL-5 melanoma): -20.8% (active)
growth (UACC-62 melanoma): 28.9%
growth (LOX IMVI melanoma): 18.3%
growth (SK-MEL-28 melanoma): 66.1%
growth (SK-MEL-2 melanoma): 45.7%
growth (EKVX NSCLC): 50.1%
growth (SN12C renal): 21.5%
growth (UO-31 renal): 35.9%
growth (TK-10 renal): 67.7%
growth (ACHN renal): 26.7%
growth (CAKI-1 renal): 21.1%
growth (A498 renal): 16.9%
growth (CCRF-CEM leukemia): 9.4% (active)
growth (MOLT-4 leukemia): 12.9%

Cc1ccc(Cc2cnc(NC(=O)c3cc(Br)cs3)s2)cc1
growth (HCT-15 colon): 24.4%
growth (HT29 colon): 16.3%
growth (SNB-75 CNS): 64.5%
growth (SNB-19 CNS): 54%
growth (U251 CNS): 46.9%
growth (PC-3 prostate): 46.4%
growth (SK-MEL-5 melanoma): 46%
growth (UACC-62 melanoma): 44.7%
growth (LOX IMVI melanoma): 54.6%
growth (SK-MEL-28 melanoma): 61.7%
growth (SK-MEL-2 melanoma): 26.9%
growth (EKVX NSCLC): 78.3%
growth (SN12C renal): 68.7%
growth (UO-31 renal): 71.7%
growth (TK-10 renal): 78.1%
growth (ACHN renal): 81.9%
growth (CAKI-1 renal): 53.9%
growth (A498 renal): 55.1%
growth (CCRF-CEM leukemia): 31.8%
growth (MOLT-4 leukemia): 36.1%

Brc1ccc2[nH]cc(-c3nonc3-c3c[nH]c4ccccc34)c2c1
growth (HCT-15 colon): 19.5%
growth (HT29 colon): 11.2%
growth (SNB-75 CNS): 46.5%
growth (SNB-19 CNS): 63.8%
growth (U251 CNS): 43.3%
growth (PC-3 prostate): 35.2%
growth (SK-MEL-5 melanoma): 59.7%
growth (UACC-62 melanoma): 39.2%
growth (LOX IMVI melanoma): 2.2% (active)
growth (SK-MEL-28 melanoma): 77.6%
growth (SK-MEL-2 melanoma): 54%
growth (EKVX NSCLC): 28.4%
growth (SN12C renal): 57.1%
growth (UO-31 renal): 30.4%
growth (TK-10 renal): 41.7%
growth (ACHN renal): 34.2%
growth (CAKI-1 renal): 25.3%
growth (A498 renal): 43%
growth (CCRF-CEM leukemia): 38.8%
growth (MOLT-4 leukemia): 27%

CCN(C(=O)N1CCN(c2cc3c(cc2F)c(=O)c(C(=O)O)cn3C2CC2)CC1)c1nc(-c2ccc(Cl)cc2)cs1
growth (HCT-15 colon): 10.2%
growth (HT29 colon): 5.63% (active)
growth (SNB-75 CNS): 28.9%
growth (SNB-19 CNS): 15.6%
growth (U251 CNS): 15.1%
growth (PC-3 prostate): 10.1%
growth (SK-MEL-5 melanoma): -28.2% (active)
growth (UACC-62 melanoma): -26.7% (active)
growth (LOX IMVI melanoma): 5.32% (active)
growth (SK-MEL-28 melanoma): 40%
growth (SK-MEL-2 melanoma): 9.44% (active)
growth (EKVX NSCLC): 16.9%
growth (SN12C renal): 3.28% (active)
growth (UO-31 renal): 5.03% (active)
growth (TK-10 renal): 28.4%
growth (ACHN renal): -12.2% (active)
growth (CAKI-1 renal): 6.12% (active)
growth (A498 renal): 3.1% (active)
growth (CCRF-CEM leukemia): 20.7%
growth (MOLT-4 leukemia): 5.81% (active)
